Reference: PubChem BioAssay AID504884 (Broad Institute, 2011)
Out of some 360,000 compounds screened, about 230 (0.064%) were called active. The full list was thinned out, with actives kept by preference. Unmarked numbers belong to inactive results. Cut-off read from the data, not from the text of the source: active = activity above about 50% (passing the limit was not always enough); inconclusive = no clear call, values can overlap the other calls.

Tested on: DNA topoisomerase I (Yersinia pestis CO92)
Experiment: Yersinia pestis topoisomerase I inhibitors, primary screen, biochemical, cleavage product accumulation, plate reader, single point (AID 504884)
Settings: Y. pestis Topo-I cleavage product accumulation, at 10 µM, active compounds read high

Structure (SMILES)	activity
CCOc1ccc(S(=O)(=O)N2CCC(c3ccccc3)CC2)cc1C(=O)O	-7.32%
CCN(CC(=O)Nc1cc(Cl)ccc1C)C(=O)CN1C(=O)NC2(CCCC2)C1=O	-11.4%
CC(=O)c1cccc(OCC(=O)OCC(=O)Nc2cc(S(=O)(=O)N3CCCCC3)ccc2C)c1	29.7%
CCC(=O)NC(Nc1cc(C)ccn1)(C(F)(F)F)C(F)(F)F	-7.52%
COc1ccc(CCNC(=O)C(=O)NCC2CCNCC2)cc1OC	0.788%
CC1CCCC(C)N1/N=C/c1ccccc1OC(F)F (configuration not stated)	-8.42%
CC1CCN(S(=O)(=O)c2ccc(NC(=O)C3CC(=O)N(c4ccccc4)C3)cc2)CC1 (configuration not stated)	71.3% (active)
CC1CCc2sc(C(=O)NCC(c3ccco3)N3CCCCC3)cc2C1 (configuration not stated)	-2.82%
C[C@H](CO)N1C[C@H](C)[C@@H](CN(C)Cc2ccc(-c3ccccc3)cc2)Oc2ccc(NC(=O)Cn3cnnn3)cc2C1=O	22.5%
CCOc1ccc(S(=O)(=O)N2CCCCC2)cc1NC(=O)CN1CCCC1c1cccs1 (configuration not stated)	9.92%
COc1ccc(S(=O)(=O)NCC2CCCN(C(=O)c3occc3C)C2)cc1 (configuration not stated)	0.202%
COc1ccc(-n2c(Cc3cccn3C)nnc2SCC(=O)Nc2cc(C)cc(C)c2)cc1	18.8%
CCN(CC)S(=O)(=O)c1ccc(OC(C)C)c(N)c1	9.36%
CCC(CC)c1nnc(NS(=O)(=O)Cc2ccccc2)s1	-2.39%
O=C(NCc1ccc(F)cc1)c1cc(C2CCCCN2C(=O)c2cccs2)on1 (configuration not stated)	28.6%
Cc1ccc(S(=O)(=O)NCC(=O)NNC(=O)c2ccc(Br)cc2)cc1C	9.73%
CCOC(=O)Cn1c(=O)n(Cc2ccc(OC)cc2)c(=O)c2cccnc21	9.56%
O=C(COc1ccc(F)cc1)N(CC1=CCS(=O)(=O)C1)c1ccccc1	3.66%
COc1ccc(N=C2C=CC(=O)O2)cc1	1.67%
Cc1ccccc1N1CC(C(=O)Nc2ccc(S(=O)(=O)N3CCCC3)cc2)CC1=O (configuration not stated)	10.6%
O=C(NCc1ccccc1)C(c1ccccc1)N(C(=O)c1csnn1)c1ccc(F)cc1 (configuration not stated)	26.7%
CCOc1ccc(NC(=O)CCC(=O)NNC(=O)NC2CCCCC2)cc1	-4.6%
CCN(CCN(C)C)C(=O)c1ccc2nc(C)c(N(C)C(=O)CCc3ccccc3)n2c1	0.0305%

Structure (SMILES)	activity
Cc1ccc(CCNC(=O)C2CCN(S(=O)(=O)N3CCCC3)CC2)cc1	0.896%
CN(CC(=O)N1CCN(c2ccccc2)CC1)S(=O)(=O)c1cccs1	3.69%
C[N+]1(CCNC(=O)/C=N/O)CCCCC1	3.78%
Cc1cc(SCC(=O)NCCN2C(=O)CSC2=O)nc2ccccc12	2.72%
CC(=O)c1ccc(NC(=O)C2CCCN2S(=O)(=O)c2cccs2)cc1 (configuration not stated)	-1.65%
Cc1cccn2c(CN(C)C3CCCc4ccccc43)c(C(=O)N3CCOCC3)nc12 (configuration not stated)	42.2%
CN1C(C)(C)CC(NC(=O)CCC(=O)NC2CC(C)(C)N(C)C(C)(C)C2)CC1(C)C	-3.64%
Cc1cccc(N2CCN(C(=O)COCc3cc(-c4ccc5c(c4)OCO5)on3)CC2)c1C	38.3%
Cc1ccccc1-n1nnnc1SCCCC(=O)c1ccc(F)cc1	21.7%
CC(=O)c1nn(-c2ccc(C)cc2)cc1C(=O)c1cccc(Br)c1	8.28%
N#Cc1ccc(/C=C2\CCn3c2nc2cc(C(=O)O)ccc2c3=O)cc1	5.43%
Cc1cc(C)c(C(N)=O)c(Cl)n1	0.37%
CCOC(=O)c1[nH]cnc1C(=O)NC1CCCCC1	-3.43%
CC(NC(=O)c1ccccc1C(=O)O)c1ccc(-n2ccnc2)cc1 (configuration not stated)	-18%
COc1ccccc1CNC(=O)CNC(=O)c1cn(-c2ccccc2OC)c(=O)c2ccccc12	2.16%
CSc1ccc(S(=O)(=O)N2CCC(C(=O)NCCc3ccccc3)CC2)cc1	3.52%
CCCC(C)C(=O)NCc1ccncc1 (configuration not stated)	3.84%
COc1ccc(OC)c(CN2CCN(C(=O)CNC(=O)c3cc(C)cc(C)c3)CC2)c1	9.4%
Cc1cnc(C(=O)OCc2c(C)cc(C(C)(C)C)cc2C)cn1	33.4%
CCOC(=O)C1CCN(S(=O)(=O)c2ccc3c(c2)N(C)C(=O)CC(=O)N3C)CC1	-0.905%
COc1cc(OC)cc(-c2cc3nc(C4CCN(C(=O)OC(C)(C)C)CC4)cc(=O)n3[nH]2)c1	2.04%
CN(C)c1ccc(CNC2C3CC4CC(C3)CC2C4)cc1 (configuration not stated)	-0.886%
COCC(C)n1c(C)cc(C(=O)COc2ccc(C)nc2[N+](=O)[O-])c1C (configuration not stated)	8.7%

Structure (SMILES)	activity
CSc1cccc(NC(=S)N(Cc2ccccc2)Cc2ccccn2)c1	9.55%
CCOc1ccc(NC(=O)CN(C)C(=O)Cn2c(=O)cnc3ccccc32)cc1OCC	1.46%
O=C(NC1CCC(O)CC1)c1ccccc1OCc1ccc(F)cc1 (configuration not stated)	1.15%
O=C(O)c1cc(S(=O)(=O)NC2CCCc3ccccc32)ccc1O (configuration not stated)	-3.28%
Cc1ccc2c(C)c(C(=O)N3CCC(N4CCC(C(=O)NC5CC5)CC4)CC3)oc2c1	-3.85%
CN(C)C(=O)CCc1ccc2c3c([nH]c2c1)[C@]1(C)[C@@H](C(=O)N2CCOCC2)C[C@H](CC(=O)NCCc2ccccn2)C(=O)N1CC3	4.43%
O=C(NC(c1ccc(Cl)cc1)P(=O)(Oc1ccccc1)Oc1ccccc1)OCc1ccccc1 (configuration not stated)	-6.44%
CCOC(=O)c1nn(-c2cccc(C)c2)cc1C(=O)c1ccccc1	67.3% (active)
CC(=O)c1ccccc1OCc1ccc(C(=O)c2ccccc2)cc1	55.1% (active)
C=CCn1c(SCc2ccccc2)nc2c1c(=O)[nH]c(=O)n2C	20.2%
C[C@H]1CCC(=O)N([C@H](CSc2ccccc2)Cc2ccccc2)CC1	59.9% (active)
COc1cccc(N(CC(=O)NCCSc2ccccn2)S(C)(=O)=O)c1	-7.24%
Cc1nnc(SCC(=O)NC(=O)NC2CCCC2)n1N	-5.78%
CCN1CCc2nc(NC(=O)c3cc(F)c(F)cc3Cl)sc2C1	6.77%
O=S(=O)(c1ccc(-c2ccno2)s1)N1CCCCC1	0.748%
O=C(Cc1ccccc1F)NC1CCSc2ccccc21 (configuration not stated)	5.76%
COc1ccc2c(c1)CCc1cn3ncc(C#N)c3nc1-2	5.21%
CCCCn1c(N)c(N(CCOC)C(=O)COc2c(C)cccc2C)c(=O)[nH]c1=O	-2.82%
Cc1cc(N2CCN(c3ccc(F)cc3)CC2)n2ncnc2n1	1.33%
CC1CC(C)(C)n2c(O)c(N=NC(N)=S)c3cccc1c32 (configuration not stated)	-5.67%
O=C1CC[C@H](O)CCN1[C@H](CSc1ccc(Br)cc1)Cc1ccccc1	10.9%
COc1cc(C(=O)OCc2cc(=O)n3ccsc3n2)ccc1OC(C)C	1.94%
COc1ccc(CN2CCN(C(=O)c3cc(C4CC4)nn3-c3ccccc3)CC2)cc1F	29.4%

Structure (SMILES)	activity
Cc1cc2nc(C(F)(F)F)cc(-c3cccs3)n2n1	-15.7%
COc1ccccc1N1CC(C(=O)Nc2nnc(SCC(=O)NC(C)C)s2)CC1=O (configuration not stated)	6.4%
O=C1NNC(c2ccccc2)=N/C1=C\c1ccc(Cl)cc1	-4.41%
COC(=O)[C@H]1C[C@H](OC(=O)NCc2ccccc2)[C@@]2(O)CN(S(=O)(=O)c3ccc(C)cc3)CC2[C@H]1C(=O)OC (some centres not stated)	7.34%
CCCCNC1(C#N)CCN(Cc2ccccc2)CC1	-6.77%
CC1CCCCC1NC(=O)c1cn(C)c2ccc(S(=O)(=O)N3CCOCC3)cc2c1=O (configuration not stated)	-3.45%
N#Cc1cccc(NC(=O)CCC2CCCC2)c1	0.569%
COCCN(C(=O)CC1CCCCC1)c1c(N)n(CC(C)C)c(=O)[nH]c1=O	-3.38%
Cc1ccc2c(c1)C(c1ccccc1)N(C(=O)c1ccc(S(=O)(=O)N3CCOCC3)cc1)CC(=O)N2 (configuration not stated)	3.57%
Cc1ccc(Cl)cc1NC(=O)C1CCN(S(C)(=O)=O)CC1	6.58%
COc1cc(C(=O)OCCCN2CCOCC2)cc(OC)c1OC	-0.169%
O=C(CN1CCC(NC(=O)C2CC2)CC1)Nc1ccccc1[N+](=O)[O-]	2.07%
Cc1nn(C)c(C)c1S(=O)(=O)N1CCC(CO)(Cc2ccc(Cl)cc2)CC1	4.97%
COC(=O)[C@@H]1C[C@@]2(O)[C@H](O)[C@H](O)[C@H](O)C[C@H]2N1Cc1ccc(C(C)(C)C)cc1	1.65%
Cc1cc(OCC(=O)NCC(O)c2ccccc2)c2c(C)c(C)c(=O)oc2c1 (configuration not stated)	-1%
CC(=O)Nc1ccc(SC[C@H](Cc2ccccc2)N2CC[C@@H](C)CCC2=O)cc1	25.8%
CCC(CC)C(=O)Nc1c2c(nn1-c1ccc(C)cc1)CS(=O)(=O)C2	-1.49%
Cc1cccn2cc(-c3cccc(S(=O)(=O)N4CCCCC4)c3)nc12	23.2%
CN(C)/C=C(/C(=O)c1ccccc1Cl)S(C)(=O)=O	3.93%
Cc1ccn(CC(=O)NC2CCCN(Cc3ccccc3F)C2)n1 (configuration not stated)	-8.15%
CCOC(=O)C(C)Oc1cccc2c(=O)n(CC(=O)N3CCc4ccccc43)ccc12 (configuration not stated)	-0.583%
CCOC(=O)/C=C/C(=O)OCC(=O)NC(c1ccccc1)c1ccccc1	7.5%
CN(Cc1ccc(F)cc1)C(=O)COc1ccc2ccccc2c1	27.3%
